Test results as given in PubChem BioAssay (Tox21).
Inconclusive results are not listed. The source made the active and inactive calls. Unless noted, calls come from the whole dose curve; as a rule, active = well fitted curve in the direction sought with a large enough effect in the repeat runs; inconclusive = weak or mixed curves; inactive = no such curve, though single readings can be large; an effect the other way counts as inactive or inconclusive.

Legend:
[1] = molecular target: Retinoic acid receptor RXR-alpha (Homo sapiens) (UniProt P19793); experiment: qHTS assay to identify small molecule agonists of the RXR signaling pathway (AID 1159527; calls by dose curve; note: nearly all actives have a fitted effect of over 35% in size)
In short: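 Beta-lactamase reporter assay, agonist format. Engineered HEK 293T line, charcoal-stripped FBS at 2%, overnight (16 hr) exposure, fluorescence at 460 and 530 nm after 405 nm excitation.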

[2] = qHTS assay to identify small molecule agonists of the RXR signaling pathway - cell viability counter screen (AID 1159529);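 note: HEK 293T cells carrying an RXR-alpha UAS beta-lactamase reporter; series mostly up to about 77 µM; nearly all actives have a fitted effect of over 50% in size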
In short: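 Same-well viability check after the LiveBLAzer FRET read: CellTiter-Glo added, luminescence measured after 30 min at room temperature. Reporter HEK 293T cells had been treated with compounds for 16 hr following a 5 hr preincubation.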

[3] = qHTS assay to identify small molecule antagonists of the retinoid acid receptor (RAR) signaling pathway - cell viability counter screen (AID 1159551); note: nearly all actives have a fitted effect of over 35% in size
In short: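 C3RL4 cells were seeded overnight at 37 C, then treated with compounds plus 1 uM (final) retinol for 6 h at 37 C. Viability was read as ATP by CellTiter-Glo luminescence after 30 min at room temperature.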

[4] = qHTS assay to identify small molecule antagonists of the estrogen related receptor (ERR) signaling pathway - cell viability counter screen (AID 1224818);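 note: series mostly up to about 46 µM; viability measured after 17.5 h of compound exposure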
In short: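 ERR reporter cells plated 6 h at 37 C/5% CO2, then compounds in DMSO pin-transferred and incubated 17.5 h at 37 C. Viability read as CellTiter-Fluor fluorescence after 30 min at 37 C.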

[5] = qHTS assay to identify small molecule antagonists of the estrogen related receptor signaling pathway with the pleiotropic PPARgamma coactivator (PGC) cell viability counter screen (AID 1224822; note: series mostly up to about 46 µM)
In short: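 PGC/ERR cells were seeded at 2,000 cells/well, rested 6 h at 37 C/5% CO2, then given compounds in DMSO by pin tool and incubated 17.5 h at 37 C. Viability came from CellTiter-Fluor fluorescence after 30 min.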

[6] = qHTS assay to identify small molecule antagonists of the estrogen related receptor (ERR) signaling pathway from Tox21 library - cell viability counter screen (AID 1224834); note: nearly all actives have a fitted effect of over 30% in size
In short: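 ERR reporter cells were plated 6 h before compound addition, then exposed to test compounds in DMSO for 17.5 h at 37 C. Viability was read as CellTiter-Fluor fluorescence after a 30-minute incubation at 37 C.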

[7] = molecular target: Luciferin 4-monooxygenase (Photinus pyralis) (UniProt P08659); experiment: qHTS assay to identify small molecule inhibitors of firefly luciferase (AID 1224835); note: series mostly up to about 120 µM; nearly all actives have a fitted effect of over 25% in size
In short: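 Quantitative HTS format; KM concentrations of both substrates. Purified P. pyralis FLuc activity quantified from luminescence images.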

[8] = qHTS assay to identify small molecule antagonists of the constitutive androstane receptor (CAR) signaling pathway - cell viability counter screen (AID 1224837); note: series mostly up to about 92 µM; nearly all actives have a fitted effect of over 45% in size
In short: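 HepG2 cells stably expressing hCAR and a CYP2B6-2.2kb reporter were plated and pre-incubated 4 hr at 37 C/5% CO2, then given compounds at 15 concentrations plus 50 nM CITCO (final). After 23 hr, viability was read by CellTiter-Fluor fluorescence.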

[9] = qHTS assay to identify small molecule antagonists of the estrogen related receptor signaling pathway with the pleiotropic PPARgamma coactivator (PGC) from Tox21 10K library - cell viability counter screen (AID 1224840; active = well fitted cell-killing curve with a large enough effect in the repeat runs, not every such curve was filed as active; note: nearly all actives have a fitted effect of over 40% in size)
In short: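 PGC/ERR cells were seeded at 2,000 cells/well and left 6 hours at 37 C/5% CO2 before pin-tool addition of compounds in DMSO. After 17.5 hours at 37 C, CellTiter-Fluor was added and fluorescence read 30 minutes later.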

[10] = qHTS assay to identify small molecule agonists of the constitutive androstane receptor (CAR) signaling pathway - cell viability counter screen (AID 1224836); note: series mostly up to about 92 µM; nearly all actives have a fitted effect of over 45% in size
In short: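 Compound titrations (15 concentrations) went onto HepG2-CYP2B6-hCAR cells 4 h after seeding, alongside PK11195 at a final 0.75 uM; a 23 h, 37 C/5% CO2 incubation preceded CellTiter-Fluor viability measurement.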

[11] = molecular target: Nuclear receptor subfamily 1 group I member 3 (Homo sapiens) (UniProt Q14994); experiment: qHTS assay to identify small molecule antagonists of the constitutive androstane receptor (CAR) signaling pathway (AID 1224838); note: nearly all actives have a fitted effect of over 40% in size
In short: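 HepG2 cells stably co-transfected with hCAR and a CYP2B6-2.2kb luciferase reporter were seeded 4 h before compound addition at 15 concentrations. Cells were stimulated with 50 nM CITCO (final) for 24 h at 37 C; luciferase luminescence was then read.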

[12] = molecular target: Nuclear receptor subfamily 1 group I member 3 (Homo sapiens) (UniProt Q14994); experiment: qHTS assay to identify small molecule agonists of the constitutive androstane receptor (CAR) signaling pathway (AID 1224839);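 note: HepG2 cells stably carrying human CAR and a CYP2B6 luciferase reporter; series mostly up to about 92 µM; nearly all actives have a fitted effect of over 15% in size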
In short: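 In this screen, CAR-driven CYP2B6 promoter activity is measured by luminescence in HepG2-CYP2B6-hCAR cells after 24 h with test compounds and 0.75 uM PK11195 (final concentration).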

[13] = qHTS assay to identify small molecule antagonists of the estrogen related receptor signaling pathway with the pleiotropic PPARgamma coactivator (PGC) from Tox21 10K library (AID 1224841; call rule not given here; note: series mostly up to about 92 µM; actives are mostly falling curves and most rising ones were filed inactive; nearly all actives have a fitted effect of over 50% in size)
In short: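 PGC/ERR reporter cells were seeded at 2,000 cells/well and held 6 hours at 37 C/5% CO2 before pin-tool addition of compounds in DMSO. After 18 hours at 37 C, One-Glo was added and luminescence read after 30 minutes at room temperature.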

[14] = qHTS assay to identify small molecule agonists of the estrogen related receptor signaling pathway with the pleiotropic PPARgamma coactivator (PGC) from Tox21 10K library (AID 1224842); note: nearly all actives have a fitted effect of over 15% in size
In short: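 PGC/ERR reporter cells (NTP line) were seeded 2,000 per well, rested 6 h at 37 C/5% CO2, then pin-dosed with compounds in DMSO for 18 h at 37 C; luciferase read by One-Glo luminescence after 30 min at room temperature.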

[15] = qHTS assay to identify small molecule antagonists of the estrogen related receptor (ERR) signaling pathway (AID 1224819;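 note: luminescence from an ERR-driven luciferase reporter measured with One-Glo reagent; series mostly up to about 46 µM; nearly all actives have a fitted effect of over 50% in size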)
In short: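 ERR reporter cells were plated at 2,000 cells/well and left 6 h at 37 C/5% CO2 before pin-tool transfer of compounds in DMSO. After 18 h at 37 C, One-Glo was added and luminescence was read 30 min later at room temperature.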

[16] = qHTS assay to identify small molecule agonists of the estrogen related receptor (ERR) signaling pathway (AID 1224820)
In short: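 Quantitative HTS of the LOPAC library used NTP ERR reporter cells treated 18 h at 37 C. Signal is luminescence after One-Glo addition and a 30 min room-temperature incubation.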

[17] = system: estrogen-related receptor alpha (ERRalpha) with PGC-1alpha coactivator, human; experiment: qHTS assay to identify small molecule antagonists of the estrogen related receptor signaling pathway with the pleiotropic PPARgamma coactivator (PGC) (AID 1224821; calls by dose curve;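 note: series mostly up to about 46 µM; lower luminescence signal means antagonism of PGC/ERR signalling; nearly all actives have a fitted effect of over 50% in size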)
In short: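 Quantitative HTS for antagonism: PGC/ERR cells received compounds after 6 h attachment and were incubated 18 h at 37 C, with luminescence (One-Glo) as the endpoint.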

[18] = qHTS assay to identify small molecule agonists of the estrogen related receptor signaling pathway with the pleiotropic PPARgamma coactivator (PGC) (AID 1224823)
In short: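 Cell-based luciferase assay in the NTP-supplied PGC/ERR line, 2,000 cells/well; 18 h compound exposure at 37 C, luminescence after One-Glo.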

Measured: Potency

Chain of Luciferin 4-monooxygenase (Photinus pyralis) (P08659 whole entry, looked up): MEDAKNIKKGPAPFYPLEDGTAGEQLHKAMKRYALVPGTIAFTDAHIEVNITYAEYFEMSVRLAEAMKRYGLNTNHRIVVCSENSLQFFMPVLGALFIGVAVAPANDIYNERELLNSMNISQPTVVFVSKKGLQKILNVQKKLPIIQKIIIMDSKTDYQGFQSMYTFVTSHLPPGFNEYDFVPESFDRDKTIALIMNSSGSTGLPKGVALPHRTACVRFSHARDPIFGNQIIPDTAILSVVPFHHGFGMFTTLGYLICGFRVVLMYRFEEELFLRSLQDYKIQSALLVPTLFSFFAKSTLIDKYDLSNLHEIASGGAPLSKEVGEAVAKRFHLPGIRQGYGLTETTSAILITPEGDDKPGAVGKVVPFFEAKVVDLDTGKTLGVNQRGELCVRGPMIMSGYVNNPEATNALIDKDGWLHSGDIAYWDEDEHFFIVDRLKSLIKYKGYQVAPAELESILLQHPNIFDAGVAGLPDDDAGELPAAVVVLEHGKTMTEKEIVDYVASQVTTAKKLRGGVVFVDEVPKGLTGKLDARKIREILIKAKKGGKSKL
Chain of Nuclear receptor subfamily 1 group I member 3 (Homo sapiens) (Q14994 whole entry, looked up): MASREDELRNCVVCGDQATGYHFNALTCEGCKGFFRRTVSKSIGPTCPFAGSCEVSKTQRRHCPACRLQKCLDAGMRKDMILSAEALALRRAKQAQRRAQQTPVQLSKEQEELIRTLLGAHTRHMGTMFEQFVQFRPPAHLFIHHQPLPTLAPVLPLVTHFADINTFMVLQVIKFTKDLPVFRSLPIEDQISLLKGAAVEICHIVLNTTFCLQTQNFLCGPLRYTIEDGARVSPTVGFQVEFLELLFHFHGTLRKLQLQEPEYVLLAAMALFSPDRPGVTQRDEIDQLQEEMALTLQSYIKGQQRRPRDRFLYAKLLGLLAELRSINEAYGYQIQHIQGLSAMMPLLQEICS
Chain of Retinoic acid receptor RXR-alpha (Homo sapiens) (P19793 whole entry, looked up): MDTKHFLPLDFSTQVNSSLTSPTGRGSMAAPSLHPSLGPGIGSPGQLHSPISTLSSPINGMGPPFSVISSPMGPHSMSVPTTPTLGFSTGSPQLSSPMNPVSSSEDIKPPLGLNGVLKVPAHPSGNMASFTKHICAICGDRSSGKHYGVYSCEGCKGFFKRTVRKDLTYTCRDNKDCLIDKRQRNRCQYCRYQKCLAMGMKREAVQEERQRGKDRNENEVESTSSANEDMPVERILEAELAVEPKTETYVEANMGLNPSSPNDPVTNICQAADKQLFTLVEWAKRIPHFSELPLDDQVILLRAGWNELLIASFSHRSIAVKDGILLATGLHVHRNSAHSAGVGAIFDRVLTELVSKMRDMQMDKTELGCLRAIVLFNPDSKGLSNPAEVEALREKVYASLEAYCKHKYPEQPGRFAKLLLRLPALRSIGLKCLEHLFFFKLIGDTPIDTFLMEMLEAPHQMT

Nc1nnc(-c2cccc(Cl)c2Cl)c(N)n1
inactive: [1] | [2] | [3] | [4] | [5] | [6] | [7] | [8] | [9]

O=C(CCNNC(=O)c1ccncc1)NCc1ccccc1
not listed: [13] | [14] | [15] | [16] | [17] | [18]
inactive: all other assays above

CC1(C)S[C@@H]2[C@H](N=CN3CCCCCC3)C(=O)N2[C@H]1C(=O)O
inactive: [1] | [2] | [3] | [6] | [7] | [10] | [8] | [11] | [12] | [9]

CCN1CCc2nc(N)oc2CC1
not listed: [13] | [14] | [15] | [16] | [17] | [18]
inactive: all other assays above

C=C(C)C(=O)OCCOP(=O)(O)OCCOC(=O)C(=C)C
not listed: [4] | [5] | [15] | [16] | [17] | [18]
inactive: all other assays above

C[C@@H](O)[C@H]1C(=O)N2C(C(=O)O)=C(SCCN=CN)C[C@H]12
not listed: [7] | [10]
inactive: all other assays above

Cc1cccc(C)c1OCC(C)N (stereo not drawn)
not listed: [7] | [10]
inactive: all other assays above

CN(CCOc1ccc(NS(C)(=O)=O)cc1)CCc1ccc(NS(C)(=O)=O)cc1
inactive: [1] | [2] | [3] | [4] | [5] | [6] | [7] | [10] | [8] | [9]

CCC(C=O)CC
not listed: [4] | [5] | [14] | [15] | [16] | [17] | [18]
inactive: all other assays above

CC(C)NCC(O)COc1cccc2[nH]ccc12 (stereo not drawn)
inactive: [1] | [2] | [3] | [4] | [5] | [6] | [10] | [8] | [11] | [9]
